Out of some 200,000 compounds screened, about 560 (0.28%) were called active. Entries that show only a call come without a potency. Many of the other results were omitted from the sample, so actives are more common in it than they were. A number with no mark means an inactive call. The call rests on the fitted dose curve; in most records, active means well fitted inhibition curve with a large enough effect; inconclusive means small, poorly fitted or top-dose-only effect; inactive means flat fitted curve, though single readings scatter.
target: Luciferin 4-monooxygenase (Photuris pensylvanica) (UniProt Q27757); experiment: Counterscreen for Luciferase (Kinase-Glo TM) Inhibition; settings: ATP luminescence, 8 min; series mostly up to 38.3 µM; further: nearly all actives have a fitted effect of over 60% in size
Method: NCGC Assay Overview: NIH Molecular Libraries Screening Centers Network [MLSCN] NIH Chemical Genomics Center [NCGC] MLSCN Grant: None Luciferase (Kinase-Glo, Promega Corporation) was assayed for its ability to generate light using ATP and luciferin as substrates. The ATP concentration in the assay (10 uM) was within the linear range of enzyme activity for the assay conditions used.
NCGC Assay Protocol Summary: Four uL of substrate mix (final concentration, 50 mM imidazole pH 7.2, 50 mM KCl, 7 mM MgCl2, 10 uM ATP, 0.01% Tween 20, 0.05% BSA) was dispensed into white 1536 well plates. Twenty-three nL of compound was delivered by a pin tool and 2 uL of luciferase detection mix (Kinase-Glo, Promega)) was added. Following 8-minute incubation at ambient temperature, luminescence was measured by a ViewLux (Perkin Elmer) at 5 seconds exposure/plate.
Potency means the concentration at half of the fitted maximal effect.

SMILES | Potency | activity change, negative = inhibition
CCCCCCCCCCCCCCCCO |  | inactive
C=CC1(C)CC(=O)C2(O)C(C)(O1)C(OC(C)=O)C(O)C1C(C)(C)CCC(O)C12C (stereo unspecified) |  | inactive
CCCCC1=CC2=CC(=O)C(C)(OC(=O)CC)C(=O)C2=CN1CCCOC(C)C (stereo unspecified) |  | -3.21% [at 7.66 µM]
C[C@@H]1C(c2ccc(F)cc2)=NN(c2ccc(Br)cc2)[C@H]1C(=O)N1CCOC1=O |  | inactive
C=CCOC(=O)NC(c1ccc(F)c(F)c1)C(C(=O)COC)C(=O)OC (stereo unspecified) |  | inactive
COC(=O)N1C(/C=C/C=C/c2ccc(OC)cc2)=Cc2ccccc2C1CC(C)=O (stereo unspecified) |  | -3.85% [at 7.66 µM]
c1ccc2[nH]c(-c3nc4ccccc4[nH]3)nc2c1 | 11.2 µM (active) | 
Cc1cc2oc(=O)cc(-c3ccccc3)c2c(C)c1/C=C/c1ccc(F)cc1 |  | 1.11% [at 39.9 µM]
COc1ccc2nc(Nc3nc(-c4cc5ccccc5oc4=O)cs3)sc2c1 |  | inactive
CC(Nc1oc(-c2ccccc2)nc1-c1ccccc1)c1ccccc1 (stereo unspecified) |  | inactive
COc1cccc([C@@H]2Oc3ccc(Br)cc3C(=O)[C@H]2OC(=O)NCCc2ccc(OC)c(OC)c2)c1 |  | inactive
COC(=O)C/C=C/[C@@H](C)[C@H](NC(=O)OCC(Cl)(Cl)Cl)c1ccccc1 |  | inactive
CC1=C(C/C=C(\C)CCCC(C)CCCC(C)CCCC(C)C)C(=O)c2ccccc2C1=O (stereo unspecified) |  | inactive
O=C(Cc1cccs1)Nc1nnc(C2CC2)s1 |  | inactive
COc1cccc(-c2cc(=O)c3cc(NC(=O)c4ccc(C)cc4)ccc3[nH]2)c1 |  | inactive
CC1(OC(=O)CCc2ccccc2)C(=O)C=C2C=C(c3ccc(C#N)cc3)N(CCc3ccccn3)C=C2C1=O (stereo unspecified) |  | -6.83% [at 7.66 µM]
CCOC(=O)C1=C(C(=O)OCC)C(C(=O)OCC)N(S(=O)(=O)C(F)(F)F)c2ccccc21 (stereo unspecified) |  | inactive
CC(=O)CC(c1ccccc1)C1C(=O)Oc2ccccc2C1=O (stereo unspecified) |  | inactive
CCCCS(=O)(=O)N1C2=NC(C(=O)OC)=C(C(=O)OC)[C@@H]3N(Cc4ccccc4)c4ccccc4[C@]23C[C@H]1C(=O)OC |  | -7.24% [at 7.66 µM]
Cc1cc(C(=O)Cn2cnc3cc([N+](=O)[O-])ccc3c2=O)c(C)n1CC1CCCO1 (stereo unspecified) |  | inactive
COc1ccc(C(=O)Nc2ccc3c(c2)OCO3)cc1OC | 12.6 µM (active) | 
COc1cc(SC)ccc1C(=O)Nc1nc(C)cs1 | 11.2 µM (active) | 
COC(=O)CCCC1=CC2=C(c3ccccc3)C(=O)C(C)(OC(=O)C3CCCC3)C(=O)C2=CN1c1ccc(OC)cc1 (stereo unspecified) |  | -10.4% [at 7.66 µM]

SMILES | Potency | activity change, negative = inhibition
COc1cc(/C=C/CO)cc(OC)c1O[C@@H]1O[C@H](CO)[C@@H](O)[C@H](O)[C@H]1O |  | inactive
CCCCC/C=C\C/C=C\CCCCCCCCCC(=O)O |  | inactive
CCOC(=O)C1=C(C)c2ccccc2OC1(C)C(=O)OCC (stereo unspecified) |  | inactive
CC(C)C[C@H](NC(=O)[C@H](O)[C@H](N)Cc1ccccc1)C(=O)O |  | inactive
Cc1nn2c3ccccc3nc2n(C)c1=O |  | inactive
Cc1csc(-c2nc3ccccc3n2C)n1 | 4.47 µM (active) | 
Cc1ccnc(NC(=O)c2ccc(NC(=O)c3ccco3)cc2)c1 |  | inactive
COCCn1c(C)cc(C2=NNC(=Nc3ccc(F)cc3)SC2)c1C |  | inactive
CCCCCCCC1=Cc2ccc(F)cc2C(C(C(=O)OC)C(=O)OC)N1C(=O)OC (stereo unspecified) |  | inactive
O=c1c2ccccc2nc2n1C1(CCCCC1)Cc1ccccc1-2 |  | inactive
CC(C)C1=CC2=CC[C@H]3[C@](C)(C(=O)O)CCC[C@]3(C)C2CC1 (stereo partly specified) |  | inactive
CC(C)(C)OC(=O)NCCCC1=CC2=CC(=O)C(C)(OC(=O)c3ccco3)C(=O)C2=CO1 (stereo unspecified) |  | inactive
O=C(O)CCC(=O)O |  | inactive
NNc1nnc(NN)c2ccccc12 |  | inactive
COC(=O)C1=C(C(=O)OC)[C@@H]2N(Cc3ccccc3)c3ccccc3[C@@]23C[C@@H](C(=O)OC)N(S(=O)(=O)c2ccc(C(F)(F)F)cc2)C3=N1 |  | -5.51% [at 7.66 µM]
CCOC(=O)C(C)Sc1nc2ccccc2c(=O)n1CC1CCCCC1 (stereo unspecified) |  | inactive
COc1cc(OC)c2c(c1)OC(=O)CC2c1cc(OC)c(OC)c(OC)c1 (stereo unspecified) |  | inactive
COC(=O)C1=C(C(=O)OC)[C@@H]2N(C)c3ccccc3[C@@]23C[C@@H](C(=O)OC)N(C(C)=O)C3=N1 |  | 0.685% [at 7.66 µM]
Cn1cccc1-c1nc2ccccc2n1C |  | inactive
Cc1cc(C(=O)N/N=C/c2ccc(N3CCOCC3)cc2)c(C)o1 | 11.2 µM (active) | 
COc1cccc(/C=N\NC(=O)C2=NNC(=O)C2C)c1O (stereo unspecified) | 12.6 µM (active) | 
CC1=C(/C=C/C(C)=C/C=C/C(C)=C/C=C/C=C(C)/C=C/C=C(C)/C=C/C(=O)[C@]2(C)C[C@@H](O)CC2(C)C)C(C)(C)C[C@H](O)C1 |  | inactive
Cc1ccsc1C(=O)OCC(=O)c1cc2ccccc2o1 |  | inactive
